Measured values taken from ChEMBL document CHEMBL3988442, “University of Dundee, Small-Polar-MMV Screening Library” (2021).
For some assays here: Results with a measured potency or affinity are listed apart.

Key:
Parameters in all cases: scale not given: direction of the effect not stated beside the values
[1] = target: Protein translocase subunit SecA (Escherichia coli (strain K12)) (UniProt P10408); assay: Assay to Identify E. coli SecA ATPase Inhibitors; type: functional; details: 30 µM
[2] = target: T1, Ubiquitin-activating enzyme e1, putative (Leishmania donovani (strain BPK282A1)) (UniProt E9BSI1); assay: Leishmania donovani Ubiquitin Activating Enzyme (LdE1); type: functional; details: 30 µM
T1 sequence (whole entry): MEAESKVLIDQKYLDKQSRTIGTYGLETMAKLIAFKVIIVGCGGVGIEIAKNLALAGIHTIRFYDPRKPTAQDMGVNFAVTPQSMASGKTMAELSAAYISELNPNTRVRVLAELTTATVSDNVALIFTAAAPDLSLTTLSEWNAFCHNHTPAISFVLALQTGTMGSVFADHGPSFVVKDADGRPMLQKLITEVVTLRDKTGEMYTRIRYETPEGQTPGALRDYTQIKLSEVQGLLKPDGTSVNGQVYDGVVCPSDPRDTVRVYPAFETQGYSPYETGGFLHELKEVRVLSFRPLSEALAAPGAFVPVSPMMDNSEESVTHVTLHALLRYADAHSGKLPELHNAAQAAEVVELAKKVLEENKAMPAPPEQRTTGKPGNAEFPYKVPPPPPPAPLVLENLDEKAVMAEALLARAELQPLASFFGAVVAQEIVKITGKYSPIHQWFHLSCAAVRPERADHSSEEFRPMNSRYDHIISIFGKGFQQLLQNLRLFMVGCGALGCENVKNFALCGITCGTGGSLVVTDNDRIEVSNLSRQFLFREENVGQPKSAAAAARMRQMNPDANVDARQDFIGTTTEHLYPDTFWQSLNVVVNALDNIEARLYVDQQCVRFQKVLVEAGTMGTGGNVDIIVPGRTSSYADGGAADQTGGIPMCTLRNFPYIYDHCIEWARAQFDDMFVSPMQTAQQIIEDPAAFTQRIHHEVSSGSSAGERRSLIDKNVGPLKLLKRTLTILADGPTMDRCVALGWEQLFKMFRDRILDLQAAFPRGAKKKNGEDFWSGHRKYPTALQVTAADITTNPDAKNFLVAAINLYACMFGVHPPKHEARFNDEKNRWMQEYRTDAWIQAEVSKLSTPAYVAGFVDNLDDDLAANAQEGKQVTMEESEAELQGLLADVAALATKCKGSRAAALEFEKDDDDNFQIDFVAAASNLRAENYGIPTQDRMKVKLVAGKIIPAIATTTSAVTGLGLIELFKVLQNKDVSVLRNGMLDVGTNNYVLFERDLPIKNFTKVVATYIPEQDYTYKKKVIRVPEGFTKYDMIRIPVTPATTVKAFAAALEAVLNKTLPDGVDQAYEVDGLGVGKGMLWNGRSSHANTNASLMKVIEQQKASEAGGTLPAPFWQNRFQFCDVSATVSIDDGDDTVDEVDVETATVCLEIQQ

[3] = target: AMP-activated protein kinase, AMPK (Homo sapiens) (UniProt P54646+O43741+P54619+Q9UGJ0+Q9Y478+Q13131+Q9UGI9); assay: AMP-dependent Kinase enzyme assay. An in vitro enzyme assay that detects ADP turnover that is directly proportional to AMPK activity. This uses naive AMPK that is activated during the assay with MK-8722; type: functional; details: 30 µM
[4] = target: Sialic acid-binding Ig-like lectin 9 (Homo sapiens) (UniProt Q9Y336); assay: Hs-Siglec9 ALPHAscreen SOP 20170721; details: 10 µM
Sialic acid-binding Ig-like lectin 9 (Homo sapiens), sequence (Q9Y336 whole entry): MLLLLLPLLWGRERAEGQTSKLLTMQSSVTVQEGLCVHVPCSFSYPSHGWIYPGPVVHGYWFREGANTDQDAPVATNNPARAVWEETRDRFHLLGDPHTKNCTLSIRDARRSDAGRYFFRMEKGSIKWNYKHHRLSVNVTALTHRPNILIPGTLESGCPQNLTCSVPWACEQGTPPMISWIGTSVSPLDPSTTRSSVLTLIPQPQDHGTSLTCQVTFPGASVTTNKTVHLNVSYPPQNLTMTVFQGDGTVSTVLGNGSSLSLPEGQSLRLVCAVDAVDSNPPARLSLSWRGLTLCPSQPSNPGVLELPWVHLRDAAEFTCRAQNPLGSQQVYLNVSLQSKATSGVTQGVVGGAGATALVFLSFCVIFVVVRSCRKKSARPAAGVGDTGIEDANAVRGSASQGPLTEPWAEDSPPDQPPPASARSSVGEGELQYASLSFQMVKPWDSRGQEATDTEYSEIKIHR

Trypanosoma cruzi = assay: Trypanosoma cruzi phosphomannomutase and mannose-1-phosphate guanylyltransferase assay; type: functional; details: 10 µM
[5] = target: T2, Arginase-2, mitochondrial (Homo sapiens) (UniProt P78540); assay: in vitro enzyme assay to detect the production of urea directly proportional to the activity of Arginase II; type: functional; details: 33.3 µM; also: in the data most compounds retested in dose-response had high values
T2 sequence (whole entry): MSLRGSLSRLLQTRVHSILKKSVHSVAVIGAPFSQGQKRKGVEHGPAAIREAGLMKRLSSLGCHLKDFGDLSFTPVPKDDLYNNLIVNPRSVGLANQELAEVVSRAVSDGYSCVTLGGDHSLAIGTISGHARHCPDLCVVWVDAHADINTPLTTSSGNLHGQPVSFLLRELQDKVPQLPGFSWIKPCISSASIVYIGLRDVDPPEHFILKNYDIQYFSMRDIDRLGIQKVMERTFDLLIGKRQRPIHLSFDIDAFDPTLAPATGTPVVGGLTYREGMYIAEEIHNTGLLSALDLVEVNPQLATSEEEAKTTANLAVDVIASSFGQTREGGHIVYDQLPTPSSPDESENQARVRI

[6] = target: T3, Proteasome subunit beta (Trypanosoma cruzi) (UniProt O96673); assay: Trypanosoma cruzi proteasome chymotrypsin-like activity (TcProtChymo) assay.; also: in the data most compounds retested in dose-response had high values; type: functional; details: 9.37 µM
T3 sequence (whole entry): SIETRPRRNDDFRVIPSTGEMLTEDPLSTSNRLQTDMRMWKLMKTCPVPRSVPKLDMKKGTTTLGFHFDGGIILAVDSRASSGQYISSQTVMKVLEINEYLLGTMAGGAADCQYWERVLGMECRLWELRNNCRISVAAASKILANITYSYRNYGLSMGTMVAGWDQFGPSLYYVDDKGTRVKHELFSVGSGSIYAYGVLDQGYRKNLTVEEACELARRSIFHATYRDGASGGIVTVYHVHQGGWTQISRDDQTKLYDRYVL

Homo sapiens = species: Homo sapiens; assay: To identify inhibition of the IFN signalling (Jak-Stat) pathway via expression of an eGFP reporter gene under the control of an IFN-stimulated response element (ISRE) containing MxA promoter.; type: functional; details: 30 µM
[7] = target: T4, Tyrosyl-tRNA synthetase, putative (Trypanosoma cruzi (strain CL Brener)) (UniProt Q4DSP6); assay: Trypanosoma cruzi tyrosyl tRNA synthetase (TcYRS) _High Tyrosine SOP; type: functional; details: 30 µM; also: in the data most compounds retested in dose-response had high values
T4 sequence (whole entry): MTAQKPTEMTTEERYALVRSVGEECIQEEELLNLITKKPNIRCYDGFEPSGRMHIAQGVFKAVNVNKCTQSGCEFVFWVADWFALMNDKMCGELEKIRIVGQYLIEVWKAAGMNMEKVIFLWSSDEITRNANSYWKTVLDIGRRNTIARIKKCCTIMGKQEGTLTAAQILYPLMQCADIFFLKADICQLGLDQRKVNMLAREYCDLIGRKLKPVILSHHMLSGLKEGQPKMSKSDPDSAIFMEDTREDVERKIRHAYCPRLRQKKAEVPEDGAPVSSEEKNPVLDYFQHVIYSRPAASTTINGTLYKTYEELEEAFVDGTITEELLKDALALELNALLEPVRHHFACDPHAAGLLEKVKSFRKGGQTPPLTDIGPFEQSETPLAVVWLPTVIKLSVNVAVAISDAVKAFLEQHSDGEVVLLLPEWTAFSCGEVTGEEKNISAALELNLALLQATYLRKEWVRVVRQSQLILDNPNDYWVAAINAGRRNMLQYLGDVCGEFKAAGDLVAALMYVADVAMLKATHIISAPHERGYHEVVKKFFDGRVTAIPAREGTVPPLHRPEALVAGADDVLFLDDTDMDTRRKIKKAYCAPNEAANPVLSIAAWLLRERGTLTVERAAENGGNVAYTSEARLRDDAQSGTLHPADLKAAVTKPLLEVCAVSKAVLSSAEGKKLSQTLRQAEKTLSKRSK

[8] = target: T4, Tyrosyl-tRNA synthetase, putative (Trypanosoma cruzi (strain CL Brener)); assay: Trypanosoma cruzi tyrosyl tRNA synthetase (TcYRS) SOP; type: functional; details: 30 µM
[9] = target: Chromo domain-containing protein 1 (Saccharomyces cerevisiae (strain ATCC 204508 / S288c) (Baker's yeast)) (UniProt P32657); assay: ScCHD-1 Enzyme Inhibition Assay; type: functional; details: 30 µM; also: in the data most compounds retested in dose-response had high values
Chromo domain-containing protein 1 (Saccharomyces cerevisiae (strain ATCC 204508 / S288c) (Baker's yeast)), sequence (P32657 whole entry, the tested form may be a part): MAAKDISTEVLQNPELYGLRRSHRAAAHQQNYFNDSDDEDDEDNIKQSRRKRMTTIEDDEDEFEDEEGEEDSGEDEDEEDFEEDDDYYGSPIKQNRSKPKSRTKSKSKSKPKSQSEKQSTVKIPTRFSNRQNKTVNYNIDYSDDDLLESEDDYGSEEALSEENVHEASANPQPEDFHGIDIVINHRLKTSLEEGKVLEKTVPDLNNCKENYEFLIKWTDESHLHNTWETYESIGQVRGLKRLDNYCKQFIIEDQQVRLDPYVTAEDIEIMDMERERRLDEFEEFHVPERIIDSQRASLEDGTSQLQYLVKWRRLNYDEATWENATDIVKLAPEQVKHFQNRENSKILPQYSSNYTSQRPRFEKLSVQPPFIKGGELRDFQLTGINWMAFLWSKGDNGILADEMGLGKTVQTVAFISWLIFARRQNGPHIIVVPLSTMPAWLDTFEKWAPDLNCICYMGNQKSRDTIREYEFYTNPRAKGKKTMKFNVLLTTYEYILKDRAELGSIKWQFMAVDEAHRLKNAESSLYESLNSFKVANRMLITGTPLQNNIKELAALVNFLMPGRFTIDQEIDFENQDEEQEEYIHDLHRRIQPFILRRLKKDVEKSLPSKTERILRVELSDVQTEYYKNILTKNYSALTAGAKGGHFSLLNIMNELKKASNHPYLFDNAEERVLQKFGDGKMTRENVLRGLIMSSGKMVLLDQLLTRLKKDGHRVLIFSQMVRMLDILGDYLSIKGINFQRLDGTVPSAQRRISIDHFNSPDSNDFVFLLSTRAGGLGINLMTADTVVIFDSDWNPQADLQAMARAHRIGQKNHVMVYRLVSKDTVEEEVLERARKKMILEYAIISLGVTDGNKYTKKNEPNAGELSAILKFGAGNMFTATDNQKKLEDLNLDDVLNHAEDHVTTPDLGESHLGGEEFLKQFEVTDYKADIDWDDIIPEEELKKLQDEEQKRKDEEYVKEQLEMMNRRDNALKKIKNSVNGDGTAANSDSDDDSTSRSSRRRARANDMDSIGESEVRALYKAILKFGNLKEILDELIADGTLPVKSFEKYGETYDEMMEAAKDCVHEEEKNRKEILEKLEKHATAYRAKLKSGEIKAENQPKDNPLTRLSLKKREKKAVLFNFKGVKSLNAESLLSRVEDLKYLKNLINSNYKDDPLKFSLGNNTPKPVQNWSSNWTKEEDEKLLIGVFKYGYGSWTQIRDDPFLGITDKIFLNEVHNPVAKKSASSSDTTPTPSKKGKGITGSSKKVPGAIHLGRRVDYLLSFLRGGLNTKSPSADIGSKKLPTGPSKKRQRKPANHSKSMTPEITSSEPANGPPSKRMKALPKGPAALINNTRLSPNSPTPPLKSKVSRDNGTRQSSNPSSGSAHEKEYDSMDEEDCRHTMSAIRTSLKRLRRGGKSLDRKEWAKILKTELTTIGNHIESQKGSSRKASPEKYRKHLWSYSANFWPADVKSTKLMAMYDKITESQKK

Protein translocase subunit SecA (Escherichia coli (strain K12)), sequence (P10408 whole entry): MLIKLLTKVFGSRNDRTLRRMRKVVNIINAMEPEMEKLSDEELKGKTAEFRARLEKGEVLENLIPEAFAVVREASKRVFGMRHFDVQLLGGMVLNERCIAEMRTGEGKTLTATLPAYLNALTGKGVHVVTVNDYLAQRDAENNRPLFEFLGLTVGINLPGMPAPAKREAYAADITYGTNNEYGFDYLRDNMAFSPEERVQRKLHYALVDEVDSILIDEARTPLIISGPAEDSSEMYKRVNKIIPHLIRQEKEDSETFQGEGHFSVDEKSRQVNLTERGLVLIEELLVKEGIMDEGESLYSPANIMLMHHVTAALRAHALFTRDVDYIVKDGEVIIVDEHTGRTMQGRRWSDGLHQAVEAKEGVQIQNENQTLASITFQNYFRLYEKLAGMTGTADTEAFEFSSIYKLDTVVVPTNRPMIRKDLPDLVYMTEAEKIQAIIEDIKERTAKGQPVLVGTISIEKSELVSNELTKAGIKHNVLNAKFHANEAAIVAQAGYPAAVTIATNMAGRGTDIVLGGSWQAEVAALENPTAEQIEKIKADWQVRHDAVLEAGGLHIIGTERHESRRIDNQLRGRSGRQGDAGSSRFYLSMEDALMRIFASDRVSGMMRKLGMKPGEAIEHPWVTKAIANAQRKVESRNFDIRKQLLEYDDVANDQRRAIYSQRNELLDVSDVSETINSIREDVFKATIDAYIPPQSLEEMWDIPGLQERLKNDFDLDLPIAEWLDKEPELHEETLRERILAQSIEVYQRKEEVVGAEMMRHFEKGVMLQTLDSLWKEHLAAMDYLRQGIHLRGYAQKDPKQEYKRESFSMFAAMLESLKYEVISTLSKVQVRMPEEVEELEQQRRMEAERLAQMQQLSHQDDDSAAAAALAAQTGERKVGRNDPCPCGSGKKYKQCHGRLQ

Row | SMILES | Percent Effect [1] [%] | Percent Effect [2] [%] | Percent Effect [3] [%] | Percent Effect [4] [%] | Percent Effect (Trypanosoma cruzi) [%] | Percent Effect [5] [%] | Percent Effect [6] [%] | Percent Effect (Homo sapiens) [%] | Percent Effect [7] [%] | Percent Effect [8] [%] | Percent Effect [9] [%]
1 | CCN1CCN(c2ccc(F)cc2C(C)NCc2noc(C)n2)CC1 (stereo unspecified) | -1.18 | -8.11 | -2.95 | -6.13 | -1.27 | 1.74 | 2.83 | -7.51 | 1.07 | 1.24 | -0.843
2 | CN(C)CCn1c(=O)oc2ccc(NC(=O)CC(C)(C)C)cc21 | -5.92 | 16 | -6.21 | 19.3 | 4.38 | 14.1 | 7.67 | 5.54 | 10.4 | 23.5 | 1.52
3 | c1ccc(-c2cnc(CN3CCCC3Cn3cncn3)o2)cc1 (stereo unspecified) | -2.46 | 5.06 | -0.0232 | -1.55 | -2.93 | 2.66 | -0.737 | 10.6 | 7.39 | 13.9 | -8.4
4 | CN(Cc1ccco1)Cc1ccccc1CNC(=O)c1cc[nH]n1 | -2.78 | 0 | -0.254 | 5.67 | -6.56 | 0.952 | 15.2 | 18.9 | 1.59 | 4.88 | -4.37
5 | CC(=O)N1CCC(c2ccnc(Nc3cnccn3)n2)C1 (stereo unspecified) | -0.594 | 13.3 | 12.9 | 1.15 | -4.72 | -4.43 | 5.73 | 5.13 | 4.25 | 16.7 | -5.82
6 | CCc1nc(CN(C)CC2CCN(CC(C)O)CC2)no1 (stereo unspecified) | -2.22 | 0 | -8.55 | 0.164 | 9.46 | -2.86 | 1.03 | -23.1 | 2.65 | 7.32 | -1.75
7 | Cc1cc(N2CCCN(C(=O)Cc3ccc(O)c(Cl)c3)CC2)ccn1 | -3.42 | 13.7 | -3.37 | 6.51 | 2.18 | 0.399 | 22.2 | -10.9 | 8.33 | 18.5 | -1.79
8 | Cc1ccc(N2CCCC(NCc3ccsc3)C2)nn1 (stereo unspecified) | 1.41 | 13.5 | -7.55 | 2.96 | -6.7 | 1.6 | 8.29 | 11 | 4.43 | 16.1 | -7.21
9 | CCc1nccn1C1CCCN(C(=O)CCCNc2ncccn2)C1 (stereo unspecified) | -4.28 | 3.8 | 4.55 | 1.92 | -2.77 | 2.8 | 6 | 9.01 | 4.17 | 10.1 | -14.2
10 | Cc1cccc(C(=O)N(C)Cc2cc(Br)cs2)n1 | -6.38 | 5.26 | 7.43 | 4.27 | 4.77 | 0 | 12.8 | -26.6 | 4.25 | 7.79 | 0.914
11 | c1ccc(OCCCNCCn2cccn2)cc1 | -4.38 | 1.27 | -0.45 | 4.63 | 4 | -2.8 | 3.94 | -1.21 | 5.21 | 10.1 | -18.9
12 | CC1CCN(S(=O)(=O)NCc2ccccc2Cn2cncn2)CC1 | -3.83 | 13.9 | 6.66 | 0.681 | -1.54 | 3.23 | 13.4 | 10.6 | 3.12 | 20.2 | -23.4
13 | Fc1ccc(CN2CC[C@H]3O[C@@H](COCC4CCOCC4)CC[C@H]32)cc1 | -5.06 | 5.33 | 10.6 | -6.01 | -7.48 | -0.233 | 3.08 | 17.6 | -1.06 | -1.28 | -7.73
14 | c1ccc(-c2noc(CN3CCOC(Cn4cccn4)C3)n2)nc1 (stereo unspecified) | -0.328 | 0 | 4.78 | 8.36 | 0.188 | -1.53 | 3.51 | 6.16 | -0.49 | -2.44 | 4.99
15 | Cc1oc(C)c(C(=O)N2CCCN(Cc3cscn3)CC2)c1C | -6.32 | 7.79 | 7.44 | -1.26 | -1.47 | -2.32 | -1.37 | 14.5 | 6.67 | 9.41 | -15.7
16 | CC1(C)CC(N2Cc3nc(N)ncc3C2=O)CC(C)(C)N1 | 0.646 | 10.4 | -3.77 | 8.41 | 4.23 | -35.9 | 10.7 | 11 | 6.45 | 21 | -5.13
